“And” between values parts separate entries of the source, which are not always exact repeats. Identical values can stand only once. The campaign covered roughly 5,500 compounds. About 2,000 (36%) were called active. Roughly 18% stayed inconclusive and do not appear here. Rule as the data show it: active = normalized growth mostly below about 0.91 (no sharp cut-off); inconclusive = no clear call, values can overlap the other calls; inactive = mostly above about 0.92. The list shows a part of the results.
Test: chemical genetic growth profiling, strain panel (AID 1159580);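 also: tested at 20 µM; growth read once vehicle control cultures reached saturation at 30 °C; 1 = growth at the plate median or of vehicle wells; lower values mean less growth of the strain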
Details: S. cerevisiae deletion strains, growth OD

Measured: normalized growth

CC(C)(C)NCC(O)c1ccc(O)c(CO)c1 (stereo not given)
inactive: locus YAL013W, strain DEP1, active compounds read low 1 and 1.04 | locus YAL021C, strain ccr4, active compounds read low 1.02 | locus YAL026C, strain drs2, active compounds read low 1.02 | locus YAL030W, strain snc1, active compounds read low 1.02 | locus YAL040C, strain CLN3, active compounds read low 0.991 and 1.01 | locus YBL061C, strain skt5, active compounds read low 1.02 | locus YBR009C, strain hhf1, active compounds read low 0.998 | locus YBR021W, strain FUR4, active compounds read low 1.01 | locus YBR023C, strain chs3, active compounds read low 1.01 | locus YBR171W, strain sec66, active compounds read low 1.02 | locus YBR229C, strain ROT2, active compounds read low 1 | locus YBR231C, strain swc5, active compounds read low 1.01 | locus YBR279W, strain paf1, active compounds read low 1.01 | locus YCL011C, strain gbp2, active compounds read low 0.998 | locus YCL016C, strain dcc1, active compounds read low 1.02 | locus YCL029C, strain bik1, active compounds read low 1.01 | locus YCL061C, strain MRC1 (second series), active compounds read low 1 and 1.01 | locus YCL061C, strain MRC1, active compounds read low 1 | locus YCL069W, strain vba3, active compounds read low 1.02 | locus YCR088W, strain abp1, active compounds read low 1.01 | locus YDL005C, strain med2, active compounds read low 1.01 | locus YDL035C, strain GPR1, active compounds read low 1.04 | locus YDL040C, strain nat1, active compounds read low 1 | locus YDL074C, strain BRE1, active compounds read low 1.06 | locus YDL101C, strain DUN1, active compounds read low 1.01 | locus YDL134C, strain PPH21, active compounds read low 1 | locus YDL185W, strain tfp1, active compounds read low 1.02 | locus YDL192W, strain arf1, active compounds read low 1.02 | locus YDR001C, strain nth1, active compounds read low 1.01 | locus YDR069C, strain doa4, active compounds read low 0.998 | locus YDR101C, strain arx1, active compounds read low 0.972 | locus YDR137W, strain rgp1, active compounds read low 1.01 | locus YDR150W, strain NUM1, active compounds read low 1.01 | locus YDR159W, strain sac3, active compounds read low 0.99 | locus YDR162C, strain NBP2, active compounds read low 1.03 | locus YDR195W, strain ref2 0.99 | locus YDR297W, strain sur2, active compounds read low 1.01 | locus YDR318W, strain mcm21, active compounds read low 1.02 | locus YDR334W, strain swr1, active compounds read low 0.995 | locus YDR335W, strain msn5, active compounds read low 1.02 | locus YDR363W, strain ESC2, active compounds read low 1.03 | locus YDR388W, active compounds read low 1.02 | locus YDR392W, strain spt3, active compounds read low 0.981 | locus YDR502C, strain sam2, active compounds read low 1.02 | locus YEL003W, strain gim4, active compounds read low 1.01 | locus YEL037C, strain rad23, active compounds read low 1.01 | locus YEL061C, strain CIN8 (second series), active compounds read low 1 | locus YEL061C, strain CIN8, active compounds read low 1.01 | locus YER002W, strain NOP16, active compounds read low 0.988 and 1.03 | locus YER015W, strain faa2, active compounds read low 1.02 | locus YER016W, strain bim1, active compounds read low 1.03 | locus YER110C, active compounds read low 1.02 | locus YER111C, strain swi4, active compounds read low 1.01 | locus YER155C, strain BEM2 (second series), active compounds read low 0.982 | locus YER155C, strain BEM2, active compounds read low 1.01 | locus YER167W, strain BCK2, active compounds read low 1.02 | locus YFR010W, strain ubp6, active compounds read low 1.01 | locus YGL078C, strain dbp3, active compounds read low 1.03 | locus YGL086W, strain mad1, active compounds read low 1.01 | locus YGL167C, strain pmr1, active compounds read low 1.02 | locus YGL173C, strain kem1, active compounds read low 1.01 | locus YGL227W, strain vid30, active compounds read low 0.989 | locus YGL240W, strain doc1, active compounds read low 1.02 | locus YGL248W, strain PDE1, active compounds read low 0.998 | locus YGL253W, strain hxk2, active compounds read low 1.01 | locus YGR078C, strain PAC10, active compounds read low 1.02 | locus YGR135W, strain pre9, active compounds read low 1.06 | locus YGR229C, strain SMI1, active compounds read low 1.02 and 1.05 | locus YGR252W, strain gcn5, active compounds read low 1.12 | locus YHR013C, strain ard1, active compounds read low 1.01 | locus YHR027C, strain rpn1, active compounds read low 1.01 | locus YHR030C, strain SLT2, active compounds read low 1.01 and 1.03 | locus YHR079C, strain IRE1 (second series), active compounds read low 1.01 | locus YHR079C, strain IRE1, active compounds read low 1.03 | locus YHR094C, strain hxt1, active compounds read low 1.02 | locus YHR129C, strain ARP1, active compounds read low 1.02 | locus YHR142W, strain chs7, active compounds read low 1 | locus YHR200W, strain rpn10, active compounds read low 1.02 | locus YIL066C, strain RNR3, active compounds read low 1.01 | locus YIL073C, strain SPO22, active compounds read low 1.1 | locus YIL125W, strain kgd1, active compounds read low 1.01 | locus YIR030C, strain dcg1, active compounds read low 1.02 | locus YJL092W, strain hpr5, active compounds read low 1.01 | locus YJL095W, strain BCK1 (second series), active compounds read low 1.03 | locus YJL095W, strain BCK1, active compounds read low 1.01 and 1.03 | locus YJL115W, strain asf1, active compounds read low 1.04 | locus YJL129C, strain trk1, active compounds read low 1 | locus YJL134W, strain LCB3, active compounds read low 1.02 | locus YJL154C, strain vps35, active compounds read low 1.02 | locus YJL164C, strain tpk1, active compounds read low 1 | locus YJL166W, strain qcr8, active compounds read low 0.999 | locus YJL168C, strain set2, active compounds read low 1.01 | locus YJL187C, strain SWE1 (second series), active compounds read low 0.996 | locus YJR043C, strain POL32, active compounds read low 1.03 | locus YJR066W, strain TOR1, active compounds read low 0.979

From PubChem BioAssay AID1159580 (chemical genetic matrix, 2015)
